In all, about 370,000 compounds went through this assay and about 4,800 (1.3%) were called active. For the sample, actives were picked, then their nearest neighbours and some compounds at random. A number with no mark means an inactive call.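 Rule for the calls: active = inhibition above about 21% made by adding two undisclosed values (limit read from the data); inactive = the rest.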
target: Protein arginine N-methyltransferase 1 (Homo sapiens) (UniProt Q99873); assay: human PRMT1 activity-probe blockers – biochemical, fluorescence polarization, primary screen (AID 652257); details: recombinant PRMT1, activity-based probe fluorescence polarization; at 2.79 µM; stronger effect = higher value
Sequence (Q99873 whole entry, looked up): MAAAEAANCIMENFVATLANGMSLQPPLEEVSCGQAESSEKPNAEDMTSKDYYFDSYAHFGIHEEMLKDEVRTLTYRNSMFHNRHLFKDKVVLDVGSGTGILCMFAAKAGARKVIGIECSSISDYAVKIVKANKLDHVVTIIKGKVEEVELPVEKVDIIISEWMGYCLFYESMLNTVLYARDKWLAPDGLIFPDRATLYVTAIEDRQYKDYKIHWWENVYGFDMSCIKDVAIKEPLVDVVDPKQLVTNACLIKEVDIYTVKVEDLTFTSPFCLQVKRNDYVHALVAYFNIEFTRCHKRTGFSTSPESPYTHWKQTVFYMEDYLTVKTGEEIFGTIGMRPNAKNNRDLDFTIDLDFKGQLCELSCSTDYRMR

How did the inhibition turn out when C[C@@H]1ON(C)[C@H]2C[C@H]3c4[nH]c5cccc(-c6ccc7c(c6)OCO7)c5c4CCN3C[C@@H]12 was run?
Its inhibition is -2.89%.

COC(=O)c1ccccc1-n1cc(COC(=O)NCCc2ccccc2)nn1 was tested. Which inhibition did it give?
Its inhibition is -0.03%.

With CCN(C(=O)CSc1nnc(-c2ccc(OC(F)F)cc2)n1N)C1CCS(=O)(=O)C1 (stereo unspecified) as the compound, how does the inhibition read?
Its inhibition is -3.24%.

How did the inhibition turn out when COc1ccc(NC(=O)CN(C)C(=O)c2cc(-c3ccc(C)o3)nc3ccccc23)cc1 was run?
Its inhibition is 26.9% (active).

CS(=O)(=O)N(CC(=O)N1CCN(Cc2ccccc2)CC1)c1ccc2c(c1)OCCO2 was tested. Which inhibition did it give?
Its inhibition is -1.51%.

For N#C/C(=C\c1ccccc1)c1n[nH]c(Cn2cncn2)n1, which inhibition is on record?
The inhibition was -3.96%.

With O=C(c1cc(-c2ccco2)nc2ccccc12)N(Cc1nnc(-c2ccc(Cl)cc2)o1)C1CC1 as the compound, how does the inhibition read?
The inhibition was 22.5% (active).

With CN(C(=O)c1cccc([N+](=O)[O-])c1)c1ccccc1C(=O)NCc1ccccc1 as the compound, how does the inhibition read?
Its inhibition is 0.8%.

How did the inhibition turn out when Cc1cc(C)n(-c2nc(O)cc(=O)[nH]2)n1 was run?
Its inhibition is -0.2%.

Cc1ccc(Cn2c(C)nc3c(c2=O)c2nc4ccccc4nc2n3Cc2ccco2)cc1 was tested. Which inhibition did it give?
The inhibition was 24.6% (active).

Which inhibition does the source give for CN(c1ccccc1)S(=O)(=O)c1ccc(C(=O)NCc2cccnc2)cc1 here?
The inhibition was -4.64%.

How did the inhibition turn out when N#CCC[C@H]1CC[C@]2(CCCN(Cc3ccc(Cl)cc3)C2)O1 was run?
Its inhibition is 1.93%.

With CCOc1cc(C2/C(=C(/O)c3ccc(S(=O)(=O)N4CCCCC4)cc3)C(=O)C(=O)N2CCOC)ccc1O (stereo unspecified) as the compound, how does the inhibition read?
Its inhibition is 28.9% (active).

How did the inhibition turn out when C/C(=N/Nc1nc(-c2ccccc2)c(CC(=O)O)s1)c1ccccc1 was run?
Its inhibition is 23.7% (active).

With COc1ccc(OCCCC(=O)Nc2nnc(C3CCCO3)s2)cc1 (stereo unspecified) as the compound, how does the inhibition read?
The inhibition was 2.04%.

COc1ccc(OCC(=O)Nc2nnc(-c3ccco3)s2)cc1 was tested. Which inhibition did it give?
Its inhibition is 22.1% (active).

How did the inhibition turn out when O=C(Nc1ccc(Cl)cc1)Nc1ccc(Oc2cccnc2)nc1 was run?
Its inhibition is 1.37%.

How did the inhibition turn out when CC(=O)N(C1=C(Cl)C(=O)c2ccccc2C1=O)c1ccc(C(=O)O)cc1 was run?
Its inhibition is 87.5% (active).

For Cc1cc(C)n2ncc(C(=O)Nc3ccc4c(c3)OCCO4)c2n1, which inhibition is on record?
Its inhibition is -2.31%.

For Cc1ccc(-n2c(SCC(=O)Nc3cccc4ccccc34)nnc2-c2ccco2)cc1, which inhibition is on record?
Its inhibition is 1.53%.

Which inhibition does the source give for Cc1cccc(NC(=O)c2cc3c(C)nn(-c4ccccc4)c3s2)c1 here?
Its inhibition is -4.86%.

With COc1ccc(N2C(=O)C(O)C2c2ccc(C)cc2)cc1 (stereo unspecified) as the compound, how does the inhibition read?
Its inhibition is 3.23%.

With CCCn1c(C)cc(-c2csc(NC(=O)CCc3nc4ccccc4c(=O)[nH]3)n2)c1C as the compound, how does the inhibition read?
Its inhibition is 9.77%.

CCCCn1ccnc1C(=O)c1cccc(S(=O)(=O)N2c3ccccc3CC2C)c1 (stereo unspecified) was tested. Which inhibition did it give?
The inhibition was -0.73%.

With CNC(=O)NC(=O)CSc1nnc(-c2ccc(F)cc2)n1CC1CCCO1 (stereo unspecified) as the compound, how does the inhibition read?
The inhibition was 2.71%.

For CCOc1ccc(NC(=O)C(C)N2C(=O)c3ccccc3C2=O)cc1 (stereo unspecified), which inhibition is on record?
The inhibition was -1.49%.

Cc1ccc(N2C(=O)CC(Sc3ncn[nH]3)C2=O)cc1 (stereo unspecified) was tested. Which inhibition did it give?
Its inhibition is 85.1% (active).

How did the inhibition turn out when CCOC(=O)c1csc(NC(=O)C2CCCN(S(=O)(=O)c3ccc(Cl)s3)C2)n1 (stereo unspecified) was run?
Its inhibition is -5.11%.

With O=C(O)CCn1c(O)c(C=C2N=c3ccccc3=N2)sc1=S as the compound, how does the inhibition read?
The inhibition was 29.5% (active).

Which inhibition does the source give for O=C(c1ccc(S(=O)(=O)NCc2ccco2)cc1)N1CCN(c2ccccc2)CC1 here?
Its inhibition is -5.34%.

For COCCn1c(SCC(=O)Nc2cc(Cl)ccc2OC)nc2c(c1=O)SC(C)C2 (stereo unspecified), which inhibition is on record?
The inhibition was -2%.

How did the inhibition turn out when COc1ccc(Cn2cc(CN3[C@@H](CC(C)C)COc4cc(Br)ccc4S3(=O)=O)nn2)cc1 was run?
The inhibition was -4.17%.

How did the inhibition turn out when O=C(CN1CCC(NC(=O)NCc2ccccc2)CC1)Nc1ccc2c(c1)OCCO2 was run?
Its inhibition is 2.96%.

With C[C@@H](NC(=O)c1ccccc1OCC(=O)Nc1ccc(I)cc1)C(=O)N(C)Cc1ccccc1 as the compound, how does the inhibition read?
The inhibition was -0.05%.

With Clc1ccccc1CSc1nnc(-c2ccco2)c(-c2ccco2)n1 as the compound, how does the inhibition read?
Its inhibition is 45.8% (active).

Which inhibition does the source give for O=C(/C=C/c1cn(-c2ccccc2)nc1-c1ccc2c(c1)OCCO2)NCCCN1CCOCC1 here?
Its inhibition is 3.18%.

O=C(CSc1nc2ccccc2n1Cc1ccccc1)NNC(=S)Nc1ccccc1 was tested. Which inhibition did it give?
Its inhibition is 1.31%.

With COC(=O)N1Cc2ccnnc2CC1c1ccccc1Br (stereo unspecified) as the compound, how does the inhibition read?
Its inhibition is -1.59%.

How did the inhibition turn out when Cc1cc(C)cc(C(=O)N2CCN=C2SCc2ccc([N+](=O)[O-])cc2)c1 was run?
The inhibition was -6.78%.

How did the inhibition turn out when CCn1c(=S)sc2c(=O)n(CC(=O)Nc3ccc(OC)cc3)c(C)nc21 was run?
The inhibition was 0.4%.

Which inhibition does the source give for CCn1c(=S)[nH]c2sc3c(c2c1=O)CCCCC3 here?
Its inhibition is -0.49%.

With Cc1ccc(Cc2cnc(N)s2)o1 as the compound, how does the inhibition read?
The inhibition was 40.4% (active).

How did the inhibition turn out when Cc1ccc(NC(=O)Cc2cccc(F)c2)c(S(=O)(=O)N2CCOCC2)c1 was run?
Its inhibition is 0.91%.

CC(CCN1CCC(C(O)(c2ccccc2)c2ccccc2)CC1)Oc1ccc(C(F)(F)F)cc1 (stereo unspecified) was tested. Which inhibition did it give?
The inhibition was 0.57%.

For CC(=O)Oc1ccc(C(C)=O)c2c1OCCO2, which inhibition is on record?
The inhibition was -0.56%.

For O=C(NCc1cccs1)C1CCCN(S(=O)(=O)c2ccc([N+](=O)[O-])cc2)C1 (stereo unspecified), which inhibition is on record?
Its inhibition is 0.46%.

Cc1ccc(OCC(=O)Nc2ccc(C(=O)O)cc2NC(=O)COc2ccc(C)c(C)c2)cc1C was tested. Which inhibition did it give?
The inhibition was -0.54%.

Which inhibition does the source give for CN(C)c1ccc(Nc2c3c4c(cccc4n(C)c2=O)C(=O)c2ccccc2-3)cc1 here?
Its inhibition is 56.4% (active).

For CCc1ccccc1NC(=O)CSc1nnc(-c2cccs2)o1, which inhibition is on record?
The inhibition was -1.47%.

Which inhibition does the source give for COc1ccc(Cc2nnc(SCC(=O)N(c3ccccc3)C(C)C)n(N)c2=O)cc1 here?
Its inhibition is -6.66%.

For CCC[C@H]1C(=O)CC[C@@]23CCCN2C(=O)CCC[C@@H]13, which inhibition is on record?
Its inhibition is 1.57%.

With COC(=O)[C@]1(Cc2ccccc2)NC=C(C(=O)c2ccccc2)[C@@H]1c1cccc(OC)c1 as the compound, how does the inhibition read?
The inhibition was 2.58%.

For S=c1[nH]nc(CSCc2ccc(Cl)cc2Cl)n1-c1ccccc1, which inhibition is on record?
Its inhibition is 21.5% (active).

With NS(=O)(=O)c1ccc(NC(=S)NNC(=O)c2cccs2)cc1 as the compound, how does the inhibition read?
The inhibition was 0.74%.

Which inhibition does the source give for CCN(CC)C(=O)C(C)N1c2cccc3cccc(c23)S1(=O)=O (stereo unspecified) here?
The inhibition was -0.89%.

How did the inhibition turn out when CSc1nsc(SCC(=O)Nc2cc(C(=O)O)ccc2C)n1 was run?
Its inhibition is 20.1%.

For O=S(=O)(NC1CC1)c1ccc(F)c(F)c1, which inhibition is on record?
The inhibition was 0.17%.

With COc1cccc(CSc2nnc(-c3cccnc3)n2Cc2ccccc2)c1 as the compound, how does the inhibition read?
The inhibition was 4.89%.

O=C(C1=C(O)C(=O)N(c2ncccn2)C1c1cccs1)c1ccco1 (stereo unspecified) was tested. Which inhibition did it give?
The inhibition was -1.95%.

How did the inhibition turn out when O=S(=O)(c1ccc(SCc2ccccc2)nc1)N1CCCCCC1 was run?
The inhibition was -2.5%.

How did the inhibition turn out when O=C(NCc1cccnc1)c1cnc2ccccc2n1 was run?
Its inhibition is -0.09%.

For Cc1ccc(S(=O)(=O)N2CCN(C(=O)c3ccccc3-c3nc4ccccc4s3)CC2)c(C)c1, which inhibition is on record?
Its inhibition is 6.86%.

How did the inhibition turn out when CC1CCN(C(=O)CSc2nnc(-c3ccco3)n2N)CC1 was run?
Its inhibition is -3.61%.

How did the inhibition turn out when C=C1C(C(C)C)N(C)C2=NC(c3ccccc3)CC(=O)N12 (stereo unspecified) was run?
The inhibition was -3.21%.

For Cc1cc(NC(=O)C(C)SCC(=O)Nc2ccccc2N2CCCCC2)no1 (stereo unspecified), which inhibition is on record?
The inhibition was -2.38%.

Which inhibition does the source give for CCOCCn1c(C(C)C)nc2ccccc21 here?
Its inhibition is -1.59%.

Which inhibition does the source give for COc1ccc2c(c1)N(C)/C(=C1/SC(=S)N(NC(C)=O)C1=O)S2 here?
Its inhibition is -3.82%.

How did the inhibition turn out when NC(=O)C1(N2CCCC2)CCN(Cc2ccccc2)CC1 was run?
Its inhibition is 2.71%.

Which inhibition does the source give for Cc1ccc(Cn2cc(CN3[C@@H](CC(C)C)COc4ccc(Cl)cc4S3(=O)=O)nn2)cc1 here?
The inhibition was -3.14%.

Which inhibition does the source give for NC(=O)c1sc2nc3c(c(-c4ccccc4)c2c1N)CCC3 here?
The inhibition was 21.5% (active).

With CC(=O)c1cccc(NC(=O)CN2C(=O)c3cccnc3Oc3ccc(Cl)cc32)c1 as the compound, how does the inhibition read?
The inhibition was 1.98%.

With Cc1nnc(SCCCCSc2nnc(C)c(=O)[nH]2)[nH]c1=O as the compound, how does the inhibition read?
Its inhibition is 2.02%.

Which inhibition does the source give for C=CC1=C(C(=O)O)N2C(=O)[C@@H](NC(=O)/C(=N/OCC(=O)O)c3csc(N)n3)[C@H]2SC1 here?
The inhibition was 28.6% (active).

How did the inhibition turn out when COc1ccc(CNS(=O)(=O)c2ccc(NC(=O)N3CCCCC3)cc2)cc1 was run?
The inhibition was -0.17%.

Which inhibition does the source give for N#CCOc1ccc(C2=NO[C@@H]3[C@@H]4C[C@@H]([C@H]5C(=O)N(c6ccc7c(c6)OCO7)C(=O)[C@@H]45)[C@H]23)cc1 here?
Its inhibition is -0.79%.

With C[C@H](C(=O)N(C)c1ccccc1)[C@@H](O)c1ccc2ccccc2c1 as the compound, how does the inhibition read?
The inhibition was 6.67%.

How did the inhibition turn out when CC1CCN(C(=O)C2CCN(S(=O)(=O)N3CCC4(CC3)OCCO4)CC2)CC1 was run?
Its inhibition is -2.98%.

For CCN1C(=O)N[C@@H]2C[C@H](C(=O)N3CCCC3)[C@H](C)[C@H](c3ccccc3)C[C@@H]21, which inhibition is on record?
The inhibition was -4.4%.

For CCOC(=O)Cc1csc(NC(=O)CSc2nc(C)cc(=O)[nH]2)n1, which inhibition is on record?
Its inhibition is 63.7% (active).

Cc1cccc(C(=O)NC(=S)N2CCN(c3ccc([N+](=O)[O-])cc3)CC2)c1 was tested. Which inhibition did it give?
Its inhibition is -2.54%.

For CCOC(=O)c1ccc(N2C(=O)CC(Sc3nc(O)c(CC)c(=O)[nH]3)C2=O)cc1 (stereo unspecified), which inhibition is on record?
The inhibition was -0.27%.

Which inhibition does the source give for O=[N+]([O-])/C=C/c1ccc2c(ccn2Cc2ccccc2)c1 here?
Its inhibition is 24.4% (active).

How did the inhibition turn out when Cc1ccc(NC(=O)c2cc(-c3ccc(C)o3)nc3ccccc23)nc1 was run?
The inhibition was 47.4% (active).

Which inhibition does the source give for O=C(c1c[nH]c2ccccc12)N1CCC(Oc2cccnc2)CC1 here?
The inhibition was -5.2%.

Which inhibition does the source give for O=S1(=O)c2c(cccc2N2CC[C@H](O)C2)O[C@@H]2CCN1C2 here?
Its inhibition is -1.77%.

With COc1ccc(-c2cc(-c3nnc(SCc4ccc([N+](=O)[O-])cc4)n3N)[nH]n2)cc1 as the compound, how does the inhibition read?
Its inhibition is -4.36%.

With O=C(NC1CCCC1)C1CSCCS(=O)(=O)N1Cc1ccccc1 (stereo unspecified) as the compound, how does the inhibition read?
The inhibition was -0.44%.

For O=C(NC1=CC(=O)c2ccccc2C1=O)c1ccccc1, which inhibition is on record?
Its inhibition is 36.9% (active).

How did the inhibition turn out when Cc1cc(=O)[nH]c2nnnn12 was run?
The inhibition was -0.07%.

With CC(c1ccc(N)cc1)c1cn(C)c2ccccc12 (stereo unspecified) as the compound, how does the inhibition read?
The inhibition was -3.45%.

For Cc1cc(C)nc(NC(=S)N2CCN(c3ccc(C(F)(F)F)cn3)CC2)c1, which inhibition is on record?
The inhibition was 7.93%.
